Source: paper PMC5540273 (PLoS ONE, 2017)

System: EPHB2
Settings: concentration: 1 μM,replicates: in singlicate; n = 1
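Further: KINOMEscan kinase panel screen.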

Row | SMILES | %Inh
1 | CCN(CC)CCOc1ccc(Nc2ncc3cc(-c4c(Cl)cccc4Cl)c(=O)n(C)c3n2)cc1 [SB-601273] | 100%
2 | Cc1cc(C(=O)Nc2ccc(Oc3ccc4nc(NC(=O)C5CC5)cn4n3)cc2)nn1-c1ccccc1 | 30%
3 | Cl.Oc1cc(-c2nc(-c3ccccc3)[nH]c2-c2ccncc2)ccc1Cl [SB-386023] | 0%
4 | CNC(=O)c1ccccc1Sc1ccc2c(/C=C/c3ccccn3)n[nH]c2c1 | 0%
5 | Cc1ccc2c(-c3ccncc3)c(-c3ccc(F)cc3)nn2c1.Cl [GW461484] | 0%
6 | CN(C)CC(O)COc1ccc(Nc2nccc(-c3cnn4nc(N5CCOCC5)ccc34)n2)cc1 (stereo not shown) [GW767488] | 0%
7 | Cl.Cl.Nc1nc(-c2ccc3c(N)n[nH]c3c2)cc(N2CCCC(NC(=O)c3ccccc3)C2)n1 (stereo not shown) [GSK2286775] | 10%
8 | CCn1c(-c2nonc2N)nc2c(C#CC(C)(C)O)nc(OCCN)cc21.Cl.Cl [GSK902056] | 1%
9 | CC(C)Nc1cc(-c2ccc3c(N)n[nH]c3c2)nc(N)n1 [GSK2221681] | 0%
10 | Cl.Cl.NC[C@H](CC1CCCCC1)NC(=O)c1cc(Br)c(-c2ccnc3[nH]ccc23)s1 [GSK1581427] | 0%
11 | Cc1ccc(-n2nc(C(C)(C)C)cc2NC(=O)Nc2ccc(OCCN3CCOCC3)c3ccccc23)cc1 [GW839464] | 37%
12 | Nc1nc(Nc2ccccc2)cc(-c2ccc3c(N)n[nH]c3c2)n1 [GSK2225749] | 0%
13 | C[C@@H]1CCN(C(=O)CC#N)C[C@@H]1N(C)c1ncnc2[nH]ccc12 | 0%
14 | CCN(CC)CCCCNc1ncc2cc(-c3c(Cl)cccc3Cl)c(NC(=O)NC(C)(C)C)nc2n1 | 93%
15 | CC(C)N1C(=O)Cc2cc(Nc3ncc(C(F)(F)F)c(NCc4cccc(S(C)(=O)=O)c4)n3)ccc21 | 3%
16 | Cl.Cl.NC[C@H](Cc1ccc(C(F)(F)F)cc1)NC(=O)c1cc(Br)c(-c2ccnc3[nH]ccc23)s1 [GSK1487252] | 10%
17 | Cc1n[nH]c2ccc(-c3cc(OC[C@@H](N)Cc4ccccc4)cnc3-c3ccoc3)cc12.O=C(O)C(F)(F)F.O=C(O)C(F)(F)F [GSK507358] | 0%
18 | Cc1cc2cn[nH]c2cc1-c1cccc2c(N)c(C(N)=O)nnc12 | 0%
19 | COc1ccc(C[C@@H](CN)NC(=O)c2cc(Br)c(-c3ccnc4[nH]ccc34)s2)cc1.Cl.Cl [GSK1389063] | 1%
20 | O=C(NCCNc1ccnc(NCc2ccc(F)cc2)n1)c1cc2ccccc2s1 [GSK1379944] | 80%
21 | C[C@H]1Oc2cc(cnc2N)-c2c(nn(C)c2C#N)CN(C)C(=O)c2ccc(F)cc21 | 30%
22 | O=C(NCCCN1CCOC1=O)c1cnc(NCc2cc(Cl)ccc2Cl)nc1NC1CCCC1 | 12%
23 | NC(=O)c1cc(-c2ccccc2)cc2c(C3CCNCC3)c[nH]c12 [GSK301362] | 29%
24 | CN(C)CCOc1ccc(-c2cc(-c3c[nH]nc3-c3ccccn3)ccn2)cc1 [GW835314] | 11%
25 | Cc1occc1-c1nc(N)c(OC[C@@H](N)Cc2c[nH]c3ccccc23)cc1-c1cc2c(C)n[nH]c2cn1 [GSK1660450] | 0%

System: EPHB3
Settings: concentration: 1 μM,replicates: in singlicate; n = 1

Row | SMILES | %Inh
26 | CCN(CC)CCOc1ccc(Nc2ncc3cc(-c4c(Cl)cccc4Cl)c(=O)n(C)c3n2)cc1 [SB-601273] | 99.9%
27 | Cc1cc(C(=O)Nc2ccc(Oc3ccc4nc(NC(=O)C5CC5)cn4n3)cc2)nn1-c1ccccc1 | 19%
28 | Cl.Oc1cc(-c2nc(-c3ccccc3)[nH]c2-c2ccncc2)ccc1Cl [SB-386023] | 22%
29 | CNC(=O)c1ccccc1Sc1ccc2c(/C=C/c3ccccn3)n[nH]c2c1 | 0%
30 | Cc1ccc2c(-c3ccncc3)c(-c3ccc(F)cc3)nn2c1.Cl [GW461484] | 5%
31 | CN(C)CC(O)COc1ccc(Nc2nccc(-c3cnn4nc(N5CCOCC5)ccc34)n2)cc1 (stereo not shown) [GW767488] | 0%
32 | Cl.Cl.Nc1nc(-c2ccc3c(N)n[nH]c3c2)cc(N2CCCC(NC(=O)c3ccccc3)C2)n1 (stereo not shown) [GSK2286775] | 11%
33 | CCn1c(-c2nonc2N)nc2c(C#CC(C)(C)O)nc(OCCN)cc21.Cl.Cl [GSK902056] | 11%
34 | CC(C)Nc1cc(-c2ccc3c(N)n[nH]c3c2)nc(N)n1 [GSK2221681] | 0%
35 | Cl.Cl.NC[C@H](CC1CCCCC1)NC(=O)c1cc(Br)c(-c2ccnc3[nH]ccc23)s1 [GSK1581427] | 5%
36 | Cc1ccc(-n2nc(C(C)(C)C)cc2NC(=O)Nc2ccc(OCCN3CCOCC3)c3ccccc23)cc1 [GW839464] | 7%
37 | Nc1nc(Nc2ccccc2)cc(-c2ccc3c(N)n[nH]c3c2)n1 [GSK2225749] | 0%
38 | C[C@@H]1CCN(C(=O)CC#N)C[C@@H]1N(C)c1ncnc2[nH]ccc12 | 0%
39 | C=CC(=O)Nc1cc2c(Nc3ccc(F)c(Cl)c3)ncnc2cc1OCCCN1CCOCC1 [GW781483] | 0%
40 | CCN(CC)CCCCNc1ncc2cc(-c3c(Cl)cccc3Cl)c(NC(=O)NC(C)(C)C)nc2n1 | 26%
41 | CC(C)N1C(=O)Cc2cc(Nc3ncc(C(F)(F)F)c(NCc4cccc(S(C)(=O)=O)c4)n3)ccc21 | 0%
42 | Cl.Cl.NC[C@H](Cc1ccc(C(F)(F)F)cc1)NC(=O)c1cc(Br)c(-c2ccnc3[nH]ccc23)s1 [GSK1487252] | 20%
43 | Cc1n[nH]c2ccc(-c3cc(OC[C@@H](N)Cc4ccccc4)cnc3-c3ccoc3)cc12.O=C(O)C(F)(F)F.O=C(O)C(F)(F)F [GSK507358] | 14%
44 | Cc1cc2cn[nH]c2cc1-c1cccc2c(N)c(C(N)=O)nnc12 | 0%
45 | COc1ccc(C[C@@H](CN)NC(=O)c2cc(Br)c(-c3ccnc4[nH]ccc34)s2)cc1.Cl.Cl [GSK1389063] | 31%
46 | O=C(NCCNc1ccnc(NCc2ccc(F)cc2)n1)c1cc2ccccc2s1 [GSK1379944] | 27%
47 | C[C@H]1Oc2cc(cnc2N)-c2c(nn(C)c2C#N)CN(C)C(=O)c2ccc(F)cc21 | 2%
48 | O=C(NCCCN1CCOC1=O)c1cnc(NCc2cc(Cl)ccc2Cl)nc1NC1CCCC1 | 24%
49 | NC(=O)c1cc(-c2ccccc2)cc2c(C3CCNCC3)c[nH]c12 [GSK301362] | 15%
50 | CN(C)CCOc1ccc(-c2cc(-c3c[nH]nc3-c3ccccn3)ccn2)cc1 [GW835314] | 59%
51 | C[C@@H](Oc1cc(-c2cnn(C3CCNCC3)c2)cnc1N)c1c(Cl)ccc(F)c1Cl | 16%
52 | Cc1occc1-c1nc(N)c(OC[C@@H](N)Cc2c[nH]c3ccccc23)cc1-c1cc2c(C)n[nH]c2cn1 [GSK1660450] | 23%
